Source: PubChem BioAssay (Tox21)
Unmarked numbers belong to inactive results. Records with an inconclusive call do not appear. A call without a number means that no potency is given here. The source made the active and inactive calls. Unless noted, calls come from the whole dose curve; as a rule, active = well fitted curve in the direction sought with a large enough effect in the repeat runs; inconclusive = weak or mixed curves; inactive = flat fitted curve, though single readings scatter.

Key:
[1] = qHTS assay to test for compound auto fluorescence at 535 nm (green) in HEK293 cells (AID 720680)
[2] = qHTS assay to test for compound auto fluorescence at 460 nm (blue) in HEK293 cell free culture (AID 720681)
Procedure, shortened: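 Test compounds were pinned into cell-free culture medium (DMEM with 10% FBS) and fluorescence was read directly at Ex/Em 405/460 nm. Signals were expressed as fluorescence equivalents of triamterene, with DMSO vehicle as control.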

[3] = qHTS assay to test for compound auto fluorescence at 535 nm (green) in HEK293 cell free culture (AID 720682)
Procedure, shortened: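 Cell-free medium (DMEM, 10% FBS) receives compound or DMSO by pintool. Plate read directly at Ex 485/Em 535 nm. Signal converted to fluorescein equivalency.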

[4] = qHTS assay to test for compound auto fluorescence at 590 nm (red) in HEK293 cell free culture (AID 720683)
Procedure, shortened: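 Tox21 10K library compounds were pinned into cell-free DMEM with 10% FBS and fluorescence was read at excitation 540 nm. Activity is expressed as Rose Bengal sodium equivalency.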

[5] = qHTS assay to test for compound auto fluorescence at 590 nm (red) in HepG2 cell free culture (AID 720684)
Procedure, shortened: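 Red fluorescence (540 nm excitation, 590 nm emission) was measured after compound transfer into cell-free MEM supplemented with 10% FBS. Values are equivalencies against Rose Bengal sodium.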

[6] = qHTS assay to test for compound auto fluorescence at 460 nm (blue) in HepG2 cell free culture (AID 720685)
Procedure, shortened: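 Compound (23 nL) or DMSO pinned into cell-free MEM with 10% FBS; blue fluorescence read at 405/460 nm excitation/emission, expressed as auto-fluorescence equivalency to triamterene.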

[7] = qHTS assay to test for compound auto fluorescence at 535 nm (green) in HepG2 cell free culture (AID 720686)
[8] = qHTS assay to test for compound auto fluorescence at 460 nm (blue) in HepG2 cells (AID 720687)
Procedure, shortened: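 Cells (2,000/well in MEM with 10% FBS) attached overnight at 37 C, then were exposed to compound or DMSO for 1 hr at 37 C, 5% CO2. Fluorescence read at Ex/Em 405/460 nm, expressed as triamterene-equivalent signal.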

[9] = biological target: Glucocorticoid receptor (Homo sapiens) (UniProt P04150); experiment: qHTS assay to identify small molecule agonists of the glucocorticoid receptor (GR) signaling pathway (AID 720691; active = well fitted activation curve with a large enough effect in the signal ratio in the repeat runs, not every such curve was filed as active; the % refers to the signal ratio; note: potency is the fitted concentration of half-maximal effect)
Glucocorticoid receptor (Homo sapiens), sequence (P04150 whole entry, looked up): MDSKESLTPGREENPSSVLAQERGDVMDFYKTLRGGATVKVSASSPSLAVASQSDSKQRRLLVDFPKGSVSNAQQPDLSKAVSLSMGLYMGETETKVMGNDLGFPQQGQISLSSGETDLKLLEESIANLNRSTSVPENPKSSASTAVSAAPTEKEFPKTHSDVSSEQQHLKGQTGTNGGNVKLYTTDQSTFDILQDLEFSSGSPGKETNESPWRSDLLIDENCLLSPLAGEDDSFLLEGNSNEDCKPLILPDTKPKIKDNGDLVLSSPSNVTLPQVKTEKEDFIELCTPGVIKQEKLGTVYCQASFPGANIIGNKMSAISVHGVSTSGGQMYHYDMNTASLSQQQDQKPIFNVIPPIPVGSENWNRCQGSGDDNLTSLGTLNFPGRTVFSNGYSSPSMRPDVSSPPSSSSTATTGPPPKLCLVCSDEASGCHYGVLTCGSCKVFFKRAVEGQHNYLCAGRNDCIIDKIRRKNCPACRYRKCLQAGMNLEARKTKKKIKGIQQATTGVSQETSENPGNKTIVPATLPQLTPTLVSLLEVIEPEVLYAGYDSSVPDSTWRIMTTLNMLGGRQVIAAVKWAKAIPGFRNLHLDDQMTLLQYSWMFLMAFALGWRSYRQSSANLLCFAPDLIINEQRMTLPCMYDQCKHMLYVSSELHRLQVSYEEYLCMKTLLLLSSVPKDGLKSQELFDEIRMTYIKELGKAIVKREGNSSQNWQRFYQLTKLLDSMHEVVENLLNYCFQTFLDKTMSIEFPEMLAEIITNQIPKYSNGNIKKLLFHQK
Procedure, shortened: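 GR-bla HeLa cells carrying a GRE-driven beta-lactamase reporter, exposed to compounds for 18 h at 37 C. Reporter activation read as fluorescence after 2 h with LiveBLAzer B/G FRET substrate at room temperature.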

[10] = biological target: Glucocorticoid receptor (Homo sapiens) (UniProt P04150); experiment: qHTS assay to identify small molecule antagonists of the glucocorticoid receptor (GR) signaling pathway (AID 720692; active = well fitted inhibition curve with a large enough effect in the signal ratio in the repeat runs, not every such curve was filed as active; the % refers to the signal ratio)
Procedure, shortened: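 GR-bla HeLa cells carrying a GRE-driven beta-lactamase reporter received compound after 4 h plating, then dexamethasone (5 nM final). After 18 h at 37C, the FRET substrate was loaded for 2 h at room temperature and fluorescence read.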

| SMILES | fluorescence, % of fluorescein [1] | fluorescence, % of fluorescent control [2] | activity change [3] | fluorescence, % of fluorescent control [4] | fluorescence, % of Rose Bengal [5] | fluorescence, % of fluorescent control [6] | fluorescence, % of fluorescein control [7] | fluorescence, % of fluorescent control [8] | Potency [9] | outcome [1] | outcome [2] | outcome [3] | outcome [4] | outcome [5] | outcome [6] | outcome [7] | outcome [8] | Potency [10] |
| --- | --- | --- | --- | --- | --- | --- | --- | --- | --- | --- | --- | --- | --- | --- | --- | --- | --- | --- |
| C[N+]1(C)CCCC(OC(=O)C(O)(c2ccccc2)c2ccccc2)C1 (stereo not given) | -0.129% [at 18.6 µM] | 0.158% [at 18.6 µM] | -0.0354% [at 18.6 µM] | 0.023% [at 18.6 µM] | -0.11% [at 18.6 µM] | -0.0313% [at 18.6 µM] | -0.0015% [at 18.6 µM] | -0.102% [at 18.6 µM] | 7.23 µM (active) |  |  |  |  |  |  |  |  |  |
| c1coc(CNc2ncnc3nc[nH]c23)c1 |  |  |  |  |  |  |  |  | inactive | inactive | inactive | inactive | inactive | inactive | inactive | inactive | inactive |  |
| CC(=O)Oc1cccc(C)c1 |  |  |  |  |  |  |  |  |  | inactive | inactive | inactive | inactive | inactive | inactive | inactive | inactive |  |
| CO[C@@]1(NC(=O)CSC[C@@H](N)C(=O)O)C(=O)N2C(C(=O)O)=C(CSc3nnnn3C)CS[C@@H]21 |  |  |  |  |  |  |  |  |  | inactive | inactive | inactive | inactive | inactive | inactive | inactive | inactive |  |
| O=C1c2ccccc2C(=O)c2cc(O)ccc21 |  |  |  |  |  |  |  |  |  | inactive | inactive | inactive | inactive | inactive | inactive | inactive | inactive |  |
| CCOC(=O)c1cnc2c(cnn2CC)c1NN=C(C)C |  |  |  |  |  |  |  |  |  | inactive | inactive | inactive | inactive | inactive | inactive | inactive | inactive |  |
| NC(=O)N1c2ccccc2CC(=O)c2ccccc21 |  |  |  |  |  |  |  |  |  | inactive | inactive | inactive | inactive | inactive | inactive | inactive | inactive |  |
| CCN1CCOCC1 |  |  |  |  |  |  |  |  |  | inactive | inactive | inactive | inactive | inactive | inactive | inactive | inactive |  |
| CCCCCCC#CC(=O)OC |  |  |  |  |  |  |  |  | inactive | inactive | inactive | inactive | inactive | inactive | inactive | inactive | inactive |  |
| CCCCS(=O)(=O)N[C@@H](Cc1ccc(OCCCCC2CCNCC2)cc1)C(=O)O |  |  |  |  |  |  |  |  |  | inactive | inactive | inactive | inactive | inactive | inactive | inactive | inactive |  |
| [O-][n+]1cccc(CO)c1 |  |  |  |  |  |  |  |  | inactive | inactive | inactive | inactive | inactive | inactive | inactive | inactive | inactive | inactive |
| O=S(=O)(O)c1cccc2c(S(=O)(=O)O)cccc12 |  |  |  |  |  |  |  |  | inactive | inactive | inactive | inactive | inactive | inactive | inactive | inactive | inactive | inactive |
| CCO[Si](OCC)(OCC)c1ccccc1 |  |  |  |  |  |  |  |  | inactive | inactive | inactive | inactive | inactive | inactive | inactive | inactive | inactive | inactive |
| CCOC(=O)CCC(=O)OCC |  |  |  |  |  |  |  |  | inactive | inactive | inactive | inactive | inactive | inactive | inactive | inactive | inactive | inactive |
| CC(C)(C)c1ccc(-c2ccc(C(C)(C)C)cc2)cc1 |  |  |  |  |  |  |  |  | inactive | inactive | inactive | inactive | inactive | inactive | inactive | inactive | inactive | inactive |
| CC1CCC(CO)CC1 (stereo not given) |  |  |  |  |  |  |  |  | inactive | inactive | inactive | inactive | inactive | inactive | inactive | inactive | inactive |  |
| Cc1ccccc1N=C(N)N=C(N)N |  |  |  |  |  |  |  |  | inactive | inactive | inactive | inactive | inactive | inactive | inactive | inactive | inactive |  |
| CO/N=C(\C(=O)N[C@@H]1C(=O)N2C(C(=O)O)=C(CSc3nc(=O)c(O)nn3C)CS[C@H]12)c1csc(N)n1 |  |  |  |  |  |  |  |  | inactive | inactive | inactive | inactive | inactive | inactive | inactive | inactive | inactive | inactive |
| CCC(C)(CN(C)C)OC(=O)c1ccccc1 (stereo not given) | -0.0159% [at 18.6 µM] | -0.0658% [at 18.6 µM] | -0.158% [at 18.6 µM] | -0.827% [at 18.6 µM] | -0.0837% [at 18.6 µM] | 0.131% [at 18.6 µM] | 0.0276% [at 18.6 µM] | -0.0227% [at 18.6 µM] | inactive |  |  |  |  |  |  |  |  | inactive |
| NCCCC[C@H](N[C@@H](CCc1ccccc1)C(=O)O)C(=O)N1CCC[C@H]1C(=O)O | -0.012% [at 18.6 µM] | -0.095% [at 18.6 µM] | -0.028% [at 18.6 µM] | 0.14% [at 18.6 µM] | -0.221% [at 18.6 µM] | -0.005% [at 18.6 µM] | -0.127% [at 18.6 µM] | 0.0286% [at 18.6 µM] | inactive |  |  |  |  |  |  |  |  | inactive |
| CCN[C@H]1C[C@H](C)S(=O)(=O)c2sc(S(N)(=O)=O)cc21 |  |  |  |  |  |  |  |  | inactive | inactive | inactive | inactive | inactive | inactive | inactive | inactive | inactive | inactive |
| O=S(=O)(O)c1cccc2ccccc12 |  |  |  |  |  |  |  |  | inactive | inactive | inactive | inactive | inactive | inactive | inactive | inactive | inactive |  |
